The source of these data is PubChem BioAssay AID1240 (Sanford-Burnham Center for Chemical Genomics, 2008).

The whole screen tested about 50,000 compounds, of which about 800 (1.6%) showed an effect of 50% or more. The sample holds strong results, similar compounds and a random draw of the others, so the mix is not that of the screen.

The target in this experiment is Bcl-2-like protein 10 (Homo sapiens) (UniProt Q9HD36). The experiment in a line: Phenotype converters, Bcl-B/TR3 peptide binding displacement, primary biochemical FP (AID 1240).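 Further: 0% = Bcl-B with tracer peptide and DMSO and 100% = tracer peptide lacking Bcl-B.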 As to conditions: GST-Bcl-B / FITC-TR3 peptide fluorescence polarization; stronger effect = higher value; compound at 3.75 mg/L.
Sequence of Bcl-2-like protein 10 (Homo sapiens) (Q9HD36 whole entry, looked up): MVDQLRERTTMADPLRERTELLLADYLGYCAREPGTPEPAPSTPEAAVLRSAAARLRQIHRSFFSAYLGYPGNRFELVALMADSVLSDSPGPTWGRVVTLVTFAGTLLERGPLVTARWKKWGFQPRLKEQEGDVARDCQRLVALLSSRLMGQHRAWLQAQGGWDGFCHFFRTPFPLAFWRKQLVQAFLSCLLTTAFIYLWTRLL
With `O=C1/C(=C/c2ccc(Br)cc2)SC(=S)N1Cc1ccco1`, the displacement was determined as 104%.

For the molecule `CCSc1nnc2c(n1)OC(c1ccc(OCc3ccccc3)cc1)Nc1ccccc1-2` (stereo not drawn), the displacement is 120%.

Turning to `C/C(=N\NC(=O)c1ccncc1)c1ccco1`, the displacement was -4.8%.

On to `O=C(c1ccc(N2CCN(C(=O)c3ccc(F)cc3)CC2)cc1)c1cccc(F)c1`, for which the displacement was -6.4%.

As for `Cc1ccc(C(=O)N2CCC(C(N)=O)CC2)cc1[N+](=O)[O-]`, the displacement is -0.2%.

Regarding `COc1cc(/C=C2\C(=O)NN(c3ccccc3)C2=O)cc(OC)c1OC`, the displacement turned out to be -6.6%.

Consider `O=C(CSc1nc2ccc([N+](=O)[O-])cc2s1)N1CCOCC1`, for which the displacement was 1.4%.

As for `CCOc1ccc2nc(SC)nc(C)c2c1`, the displacement was -3.6%.

Take `CCc1cc(=O)oc2cc(OC(C)=O)ccc12`: the displacement was 12.3%.

Take `C=CCOc1ccc(/C=C2\C(=O)NC(=O)N(c3ccc(Cl)cc3)C2=O)cc1OCC`: the displacement is -4%.

On to `O=c1c(-c2ccccc2)coc2cc(OCc3ccccc3Cl)ccc12`, for which the displacement is 20.7%.

For the molecule `O=C1N/C(=N/N=C/c2ccccc2O)SC1Cc1ccccc1` (stereo not drawn), the displacement is 1.4%.

Consider `CCOc1cc(/C=C2/C(=O)NC(=O)N(c3ccc(OC)cc3)C2=O)ccc1OCCOc1ccc([N+](=O)[O-])cc1`, for which the displacement was found to be -0.9%.

Take `CNC(=O)COc1ccc(C23CC4CC(CC(C4)C2)C3)cc1`: the displacement was determined as 1.4%.

As for `O=C1ON=C(c2ccc(Cl)cc2)/C1=C/c1ccc(O)cc1`, the displacement was 4.4%.

For the molecule `Cc1noc2c1/C(=N\O)CC(c1ccccc1)C2` (stereo not drawn), the displacement came out at 2.6%.

For `Cc1cc(=O)n2cc(Br)ccc2n1`, the displacement was 0.1%.

With `CC(C)(C)c1cc(C(=O)N/N=C/C=C/c2ccccc2)n[nH]1`, the displacement came to -9.5%.

On to `CCOC(=O)C1=C(O)/C(=C/c2ccc(-c3ccccc3)cc2)SC1=Nc1ccc(OC)cc1`, for which the displacement is -6%.

As for `Cc1ccc2nc(/C(C#N)=C\c3cc(Br)ccc3OC(C)C)[nH]c2c1`, the displacement is 13.1%.

Turning to `CCOC(=O)C1=C(C)N=c2s/c(=C\c3c[nH]c4ccccc34)c(=O)n2C1c1cccc(OC)c1` (stereo not drawn), the displacement is 32.8%.

For the molecule `O=C1c2ccccc2-c2onc3ccc(Nc4cccc([N+](=O)[O-])c4)c1c23`, the displacement came to 24.2%.

For `CCOC(=O)C1=C(O)/C(=C/c2cccc([N+](=O)[O-])c2)N=C1C`, the displacement was found to be 129%.

In the case of `C=CCc1ccccc1OCCOc1ccc(/C=c2\sc3nc4ccccc4n3c2=O)cc1OCC`, the displacement is 100%.

Take `COc1ccc(OC)c(/C=C2/SC(=O)N(CNc3ccc(Br)cc3C)C2=O)c1`: the displacement turned out to be 90.9%.

On to `COc1ccc(-n2c(O)c(C=Nc3ccc(Cl)cc3)c(=O)[nH]c2=O)cc1`, for which the displacement is 14.3%.

For `COC1C(C)=C(c2ccccc2F)C(=O)N1Cc1ccccc1` (stereo not drawn), the displacement was 14.3%.

As for `Cc1cc(C)c2[nH]c(O)c(N=NC(=O)c3cccc([N+](=O)[O-])c3)c2c1`, the displacement was -0.6%.

For `Cc1cccc(NC(=O)c2ccccc2NC(=O)c2cccs2)c1C`, the displacement was 9.5%.

With `Cn1c(=O)c(-c2ccccc2N)nc2cc3ccccc3cc21`, the displacement was 33.6%.

For the molecule `COC(=O)C1=NN(C(C)=O)C(O)(c2ccccc2)C1` (stereo not drawn), the displacement was determined as 2.1%.

Take `O=C1NC(=O)N(c2ccc(Cl)cc2)C(=O)/C1=C\c1ccc(-c2ccc(C(=O)O)c(Cl)c2)o1`: the displacement was -7.8%.

On to `O=C1NC(=S)N(c2ccc(Cl)cc2)C(=O)C1=Cc1ccsc1`, for which the displacement was 8.3%.

Turning to `COc1cc(/C=C2/SC(=S)N(CC(=O)O)C2=O)ccc1OCc1ccccc1`, the displacement is 1.7%.

`O=CN1CCN(c2nc(-c3ccccc3)c3cc(Br)ccc3n2)CC1`: the displacement came out at 84.9%.

For `O=C1OC(c2ccc(F)cc2)=N/C1=C\c1ccc2c(c1)OCO2`, the displacement is 15.9%.

With `CN(C)/C(=N\S(=O)(=O)c1ccc(Br)cc1)c1ccccc1`, the displacement was 96.8%.

`CCN1C(=O)/C(=C\c2cn(CCOc3ccccc3C)c3ccccc23)SC1=S`: the displacement came out at 127%.

Turning to `Cc1ccc(S(=O)(=O)NCCSCc2ccccc2Cl)cc1[N+](=O)[O-]`, the displacement is -8.5%.

On to `CC(=O)n1cc(/C=C2\Sc3ccccc3C2=O)c(-c2ccccc2)n1`, for which the displacement was found to be 145%.

In the case of `O=c1/c(=C/c2ccc(-c3ccc(Cl)cc3)o2)sc2nc3ccccc3n12`, the displacement was 10.9%.

Consider `COc1ccc(/C=c2\sc3nc(-c4ccccc4)nn3c2=O)cc1`, for which the displacement came to 77.5%.

For the molecule `O=C1NC(=O)N(c2ccccc2)C(=O)/C1=C\c1cccn1-c1cccc([N+](=O)[O-])c1`, the displacement is -2.6%.

In the case of `CCOC(=O)c1c(-c2ccccc2)oc2ccc(OC(=O)c3ccco3)cc12`, the displacement came out at 99.8%.

On to `Cc1ccc2oc(-c3cccc(NC(=O)/C=C/c4cccc([N+](=O)[O-])c4)c3C)nc2c1`, for which the displacement was -24.7%.

On to `O=C(CC1S/C(=N\N=C\c2ccco2)NC1=O)Nc1ccc(C(=O)O)cc1` (stereo not drawn), for which the displacement is -0.3%.

As for `CCC(C)NC(=O)CN(c1ccccc1)S(=O)(=O)c1ccccc1[N+](=O)[O-]` (stereo not drawn), the displacement was determined as -8%.

With `Cc1cc(/C=C2\C(=O)NC(=O)N(c3cccc(F)c3)C2=O)c(C)n1C`, the displacement worked out at 18.4%.

As for `CN1C(=O)NC(=O)/C(=C/c2ccc(-c3ccc(F)cc3)o2)C1=O`, the displacement came to 123%.

As for `CC(=O)Oc1ccccc1/C=C1\C=C(c2ccc(C)cc2)OC1=O`, the displacement was -0.2%.

On to `O=c1/c(=C/c2cn(Cc3ccc(F)cc3)c3ccccc23)sc2nc3ccccc3n12`, for which the displacement is 2.3%.

In the case of `COc1cc(C=O)ccc1OC(C)c1ccccc1` (stereo not drawn), the displacement is 1.1%.

Consider `COc1ccc(/C=N/NC(=O)c2ccoc2C)c(OC)c1OC`, for which the displacement amounted to -4.5%.

As for `C/C(=N\N=C1\NC(=O)C(CC(=O)Nc2ccc(Cl)cc2Cl)S1)c1ccc(Cl)cc1` (stereo not drawn), the displacement turned out to be 15.5%.

Regarding `O=C(Nc1ccccc1C(=O)N=Nc1c(O)[nH]c2ccc([N+](=O)[O-])cc12)c1ccccc1`, the displacement is -1.3%.

As to `Cc1ccc(N2C(=O)c3ccc(C(=O)O)cc3C2=O)nc1`, the displacement is -10.6%.

With `N#C/C(=C\c1ccco1)c1nc(-c2ccccc2)cs1`, the displacement is 58.3%.

`CC(=O)Oc1ccccc1/C=C1\C=C(c2ccc(Cl)cc2)OC1=O`: the displacement amounted to 108%.
